These results are taken from PubChem BioAssay (EPA / NIEHS).

“And” between values parts separate entries of the source, which are not always exact repeats. Equal values may be shown once. The source holds several records for some structures; these can differ, active in one and inactive in another. The source made the active and inactive calls. How the source made its calls: active means hit-call score of the fitted dose curve at least 0.9, where 1 is the maximum; inactive means score below 0.9.

Read-out in experiment [1]: Tissue plasminogen activator (tPA), PLAT (gene 5327)
As to the kind of experiment: BSK_BE3C_tPA: BioMAP Diversity Plus: BE3C Assay for Tissue plasminogen activator (tPA) Biomarker Activity (AID 2283041).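 On outcome: tPA level quantified by ELISA one day after compound addition.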 The settings on record: primary human bronchial epithelial cells; actives raise or lower the signal. The essentials: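 Gain- or loss-of-signal in tPA, measured by ELISA, derived by bidirectional fitting against DMSO. Cells: human primary bronchial epithelial; read at 24 h after chemical dosing.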

Read-out in experiment [2]: Interleukin-8 (IL8), CXCL8 (gene 3576)
The experiment can be described thus: BSK_CASM3C_IL8: BioMAP Diversity Plus: CASM3C Assay for Interleukin-8 (IL8) Biomarker Activity (AID 2283042).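 Further: IL-8 protein level quantified by ELISA.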 The settings on record: primary human coronary artery smooth muscle cells; actives raise or lower the signal.

Read-out in experiment [3]: Human Leukocyte Antigen - DR isotype (HLADR), HLA-DRA (gene 3122)
The experiment can be described thus: BSK_CASM3C_HLADR: BioMAP Diversity Plus: CASM3C Assay for Human Leukocyte Antigen - DR isotype (HLADR) Biomarker Activity (AID 2283043).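 Further: cell-surface HLA-DR protein level quantified by ELISA.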 The settings on record: primary human coronary artery smooth muscle cells; actives raise or lower the signal.

Read-out in experiment [4]: Macrophage colony-stimulating factor (MCSF), CSF1 (gene 1435)
The experiment can be described thus: BSK_CASM3C_MCSF: BioMAP Diversity Plus: CASM3C Assay for Macrophage colony-stimulating factor (MCSF) Biomarker Activity (AID 2283044).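 Further: M-CSF protein amount quantified by ELISA after 24 h exposure.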 The settings on record: primary human coronary artery smooth muscle cells; actives raise or lower the signal.

Read-out in experiment [5]: Low-density lipoprotein receptor (LDLR), LDLR (gene 3949)
The experiment can be described thus: BSK_CASM3C_LDLR: BioMAP Diversity Plus: CASM3C Assay for Low-density lipoprotein receptor (LDLR) Biomarker Activity (AID 2283045).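 Further: LDLR protein level on the cell surface quantified by ELISA.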 The settings on record: primary human coronary artery smooth muscle cells; actives raise or lower the signal.

Read-out in experiment [6]: Monocyte Chemoattractant Protein-1 (MCP1), CCL2 (gene 6347)
As to the kind of experiment: BSK_CASM3C_MCP1: BioMAP Diversity Plus: CASM3C Assay for Monocyte Chemoattractant Protein-1 (MCP1) Biomarker Activity (AID 2283046).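 Further: MCP-1 level quantified by ELISA 24 h after dosing.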 The settings on record: primary human coronary artery smooth muscle cells; actives raise or lower the signal.

Experiment [7] can be described thus: BSK_CASM3C_Proliferation: Cell Proliferation Assessment in the BioMAP Diversity Plus: CASM3C Assay (AID 2283047).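 Further: sulforhodamine B total protein stain as relative cell number at 560 nm; sub-confluent cells exposed 48 h before staining; fitted both ways against DMSO so gain or loss of cell number.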 The settings on record: primary human coronary artery smooth muscle cells.
Read-out in experiment [8]: Monokine induced gamma interferon (MIG), CXCL9 (gene 4283)
As to the kind of experiment: BSK_CASM3C_MIG: BioMAP Diversity Plus: CASM3C Assay for Monokine induced gamma interferon (MIG) Biomarker Activity (AID 2283048).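 Further: MIG protein level measured by ELISA.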 The settings on record: primary human coronary artery smooth muscle cells; actives raise or lower the signal.

Read-out in experiment [9]: serum amyloid A (SAA), SAA1 (gene 6288)
As to the kind of experiment: BSK_CASM3C_SAA: BioMAP Diversity Plus: CASM3C Assay for serum amyloid A (SAA) Biomarker Activity (AID 2283049).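 Further: SAA protein level quantified by ELISA.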 The settings on record: primary human coronary artery smooth muscle cells; actives raise or lower the signal.

Experiment [10] in a line: BSK_CASM3C_SRB: Viability Assessment in the BioMAP Diversity Plus: CASM3C Assay (AID 2283050).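 Further: total protein by SRB staining as cytotoxicity measure in parallel cultures; cells exposed to compound for 24 h.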 The settings on record: primary human coronary artery smooth muscle cells.
Read-out in experiment [11]: Thrombomodulin, THBD (gene 7056)
As to the kind of experiment: BSK_CASM3C_Thrombomodulin: BioMAP Diversity Plus: CASM3C Assay for Thrombomodulin Biomarker Activity (AID 2283051).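 Further: thrombomodulin protein level measured by ELISA 24 h after dosing.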 The settings on record: primary human coronary artery smooth muscle cells; actives raise or lower the signal.

Read-out in experiment [12]: Tissue Factor, F3 (gene 2152)
As to the kind of experiment: BSK_CASM3C_TissueFactor: BioMAP Diversity Plus: CASM3C Assay for Tissue Factor Biomarker Activity (AID 2283052).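 Further: cell surface tissue factor protein level read by ELISA.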 The settings on record: primary human coronary artery smooth muscle cells; actives raise or lower the signal.

Read-out in experiment [13]: Interferon-gamma inducible Protein 10 (IP10), CXCL10 (gene 3627)
The experiment can be described thus: BSK_hDFCGF_IP10: BioMAP Diversity Plus: hDFCGF Assay for Interferon-gamma inducible Protein 10 (IP10) Biomarker Activity (AID 2283053). The settings on record: primary human foreskin fibroblasts; actives raise or lower the signal. The procedure, abridged: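 Cells: human dermal foreskin fibroblasts. Exposure: 24 h post-dosing. Detection: IP-10 ELISA, with values expressed against DMSO controls and fitted in both directions.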

Read-out in experiment [14]: Urokinase-type plasminogen activator receptor (uPAR), PLAUR (gene 5329)
The experiment can be described thus: BSK_CASM3C_uPAR: BioMAP Diversity Plus: CASM3C Assay for Urokinase-type plasminogen activator receptor (uPAR) Biomarker Activity (AID 2283054).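 Further: cell-surface uPAR protein level quantified by ELISA.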 The settings on record: primary human coronary artery smooth muscle cells; actives raise or lower the signal.

Read-out in experiment [15]: Vascular cell adhesion molecule 1 (VCAM1), VCAM1 (gene 7412)
The experiment can be described thus: BSK_CASM3C_VCAM1: BioMAP Diversity Plus: CASM3C Assay for Vascular cell adhesion molecule 1 (VCAM1) Biomarker Activity (AID 2283055).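 Further: VCAM-1 protein level quantified by ELISA on the cells.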 The settings on record: primary human coronary artery smooth muscle cells; actives raise or lower the signal.

Read-out in experiment [16]: Collagen III, COL3A1 (gene 1281)
The experiment can be described thus: BSK_hDFCGF_CollagenIII: BioMAP Diversity Plus: hDFCGF Assay for Collagen III Biomarker Activity (AID 2283056). The settings on record: primary human foreskin fibroblasts; actives raise or lower the signal. The essentials:
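Human foreskin primary fibroblasts were exposed to test chemicals for 24 h, after which collagen III was quantified by ELISA. Activity was fitted bidirectionally against DMSO as negative control and baseline.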

Read-out in experiment [17]: Epidermal growth factor receptor (EGFR), EGFR (gene 1956)
As to the kind of experiment: BSK_hDFCGF_EGFR: BioMAP Diversity Plus: hDFCGF Assay for Epidermal growth factor receptor (EGFR) Biomarker Activity (AID 2283057). The settings on record: primary human foreskin fibroblasts; actives raise or lower the signal. The procedure, abridged:
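Dosing human primary skin fibroblasts, then measuring surface EGFR by ELISA at 24 h, gives the endpoint; gains and losses relative to DMSO were fitted in both directions.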

Read-out in experiment [18]: Interleukin-8 (IL8), CXCL8 (gene 3576)
The experiment can be described thus: BSK_hDFCGF_IL8: BioMAP Diversity Plus: hDFCGF Assay for Interleukin-8 (IL8) Biomarker Activity (AID 2283058). The settings on record: primary human foreskin fibroblasts; actives raise or lower the signal. The essentials: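 hDFCGF human dermal fibroblasts; 24 h chemical exposure; IL-8 by ELISA; bidirectional curve fit vs DMSO baseline; gain or loss of signal scored.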

Experiment [19] can be described thus: BSK_hDFCGF_Proliferation: Cell Proliferation Assessment in the BioMAP Diversity Plus: hDFCGF Assay (AID 2283059).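 Further: curves fitted for both rise and fall of signal versus DMSO baseline.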 The settings on record: primary human foreskin fibroblasts. The essentials:
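Primary human foreskin fibroblasts, sub-confluent; […]; 10% TCA fix, 0.1% SRB stain, A560 total protein. Gain/loss fitted bidirectionally vs DMSO control.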

Read-out in experiment [20]: Macrophage colony-stimulating factor (MCSF), CSF1 (gene 1435)
The experiment can be described thus: BSK_hDFCGF_MCSF: BioMAP Diversity Plus: hDFCGF Assay for Macrophage colony-stimulating factor (MCSF) Biomarker Activity (AID 2283060). The settings on record: primary human foreskin fibroblasts; actives raise or lower the signal. The procedure, abridged: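 Human foreskin primary fibroblasts were treated with test chemical for 24 h, and M-CSF was then measured by ELISA. Data were fitted bidirectionally against DMSO as the negative control and activity baseline.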

As to `C=CC(=O)OCC(CO)(COC(=O)C=C)COC(=O)C=C`, the outcome in experiment [1] and in [17] was inactive. For the same compound, the AC50 in experiment [2] was 1.25 µM (active); in experiment [3], 567 nM (active); in experiment [4] it was 1.07 µM (active); in experiment [5] it was 1.31 µM (active); in [6], 792 nM (active); in experiment [7], 302 nM (active). Besides, the AC50 in experiment [8] was 1.24 µM (active); in experiment [9], 5.46 µM (active); in experiment [10] it was 1.61 µM (active); in experiment [11], 4.58 µM (active); in [12], 1.25 µM (active); in experiment [13], 16 nM (active). For the same compound, the AC50 in [14] is 501 nM (active); in experiment [15], 206 nM (active); in experiment [16] it was 16 nM (active); in experiment [18], 3.97 µM (active); in experiment [19], 16 nM (active); in experiment [20], 37.7 nM (active).

`C=C1CC/C=C(\C)CC[C@@H]2[C@@H]1CC2(C)C`: the outcome in experiment [1], in experiment [2], in experiment [3], in experiment [4], in [5] and in experiment [6] was inactive. For the same compound, the result in [7], in experiment [8], in experiment [9], in experiment [11], in experiment [12] and in [14] was inactive. For the same compound, the outcome in [17] was inactive. In addition, the AC50 in [10] is 33.2 µM (active); in experiment [13], 30100 nM (active); in experiment [15], 29000 nM (active); in [16], 13500 nM (active); in [18], 33.9 µM (active); in [19], 6820 nM (active). Also, in experiment [20], the AC50 was 24500 nM (active).

Consider `CCCO[Si](OCCC)(OCCC)OCCC`, for which the outcome in experiment [1], in [2], in experiment [3], in experiment [4], in [5] and in experiment [6] was inactive. In addition, the outcome in experiment [7], in experiment [8], in experiment [9], in experiment [10], in experiment [11] and in experiment [12] was inactive. Also, the outcome in experiment [13], in experiment [14], in experiment [15], in experiment [16], in experiment [17] and in [18] was inactive. The outcome in experiment [20] was inactive. Further, the concentration at half-maximal activity (AC50) in experiment [19] is 31.1 µM (active) and 25.8 µM (active).

Consider `CC/C(=C(\c1ccccc1)c1ccc(OCCN(C)C)cc1)c1ccccc1`, for which the AC50 in experiment [1] is 7.72 µM (active) and 14 µM (active); in [2], 30.9 µM (active) and 15.7 µM (active); in [3], 28.8 µM (active) and 9.17 µM (active); in experiment [4] it was 21 µM (active) and 15.7 µM (active); in experiment [5], 31.8 µM (active) and 34.2 µM (active); in experiment [6], 27.4 µM (active) and 25.9 µM (active). In addition, the concentration at half-maximal activity (AC50) in [7] is 12.7 µM (active) and 6.94 µM (active); in [8], 31.5 µM (active) and 32 µM (active); in experiment [9], 28.1 µM (active) and 11.7 µM (active); in [10] it was 27.2 µM (active) and 16.9 µM (active); in [11] it was 4.85 µM (active); in experiment [12], 13.7 µM (active). Also, the concentration at half-maximal activity (AC50) in experiment [13] was 8.93 µM (active) and 7.96 µM (active); in experiment [14], 25.9 µM (active) and 14.2 µM (active); in [15], 29 µM (active) and 16.1 µM (active); in experiment [16], 9.76 µM (active) and 7.96 µM (active); in [18], 9.19 µM (active) and 7.91 µM (active); in experiment [19] it was 5.05 µM (active) and 314 nM (active). Further, the concentration at half-maximal activity (AC50) in [20] was 7.77 µM (active) and 7.23 µM (active). Besides, the result in experiment [11], in experiment [12] and in experiment [17] was inactive.

Consider `O=C(O)C(F)(F)OC(F)(F)C(F)(F)OC(F)(F)C(F)(F)C(F)(F)C(F)(F)F`, for which the AC50 was 12.4 µM (active) in experiment [1]; 48000 nM (active) in [6]; 15.6 µM (active) and 18.7 µM (active) in experiment [13]; 22.3 µM (active) and 29.2 µM (active) in experiment [16]; 6.97 µM (active) and 30 µM (active) in [20]. For the same compound, the result in experiment [1], in experiment [2], in experiment [3], in [4], in experiment [5] and in experiment [6] was inactive. Moreover, the result in experiment [7], in [8], in experiment [9], in experiment [10], in experiment [11] and in experiment [12] was inactive. The result in [14], in experiment [15], in [17], in experiment [18] and in experiment [19] was inactive.

The AC50 is the concentration at which the activity in the assay is half-maximal.
